AmpC no deterg – AmpC beta-lactamase inhibition without detergent; P00811; AmpC nitrocefin hydrolysis, absorbance 480 nm, 0.0001% Triton; Potency, µM (doses to about 57.1 µM), for inactives: at the top dose activity change, negative = inhibition, usual class: inhibitors; actives 0.52% (n = 330,000); AID 485341;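 note: plate controls were no compound for no effect and no enzyme for full effect; nearly all actives have a fitted effect of over 20% in size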
Target sequence (P00811 whole entry, looked up): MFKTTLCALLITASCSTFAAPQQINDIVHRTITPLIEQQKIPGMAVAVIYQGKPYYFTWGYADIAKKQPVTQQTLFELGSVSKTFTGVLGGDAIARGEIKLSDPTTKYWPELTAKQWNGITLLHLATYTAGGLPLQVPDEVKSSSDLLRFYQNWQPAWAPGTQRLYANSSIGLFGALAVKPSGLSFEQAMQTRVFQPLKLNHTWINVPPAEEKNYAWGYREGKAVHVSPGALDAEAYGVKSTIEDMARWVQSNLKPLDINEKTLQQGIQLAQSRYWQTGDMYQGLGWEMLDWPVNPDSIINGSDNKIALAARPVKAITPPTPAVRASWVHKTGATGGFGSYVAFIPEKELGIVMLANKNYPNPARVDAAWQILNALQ
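AmpC (5.3 nM in the dispensed reagent) in 20 mM phosphate pH 7.0 with 0.01% (detergent screen) or 0.0001% Triton X-100 was preincubated with compounds for 15 min at room temperature. Nitrocefin was then added from an 800 uM solution, and hydrolysis was followed at 480 nm.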
AMA1-RON2 inh – inhibitors of Plasmodium falciparum AMA1-RON2 interaction; AlphaScreen AMA1-biotinylated RON2 peptide binding; Potency, µM (doses to about 58.2 µM), for inactives: at the top dose activity change, negative = inhibition, hits mostly inhibitors; actives 0.2% (n = 360,000); AID 720542;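 note: 0% = vehicle wells and -100% = peptide control; nearly all actives have a fitted effect of over 45% in size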
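AMA1 (3D7) with his tag at 25 nM final met compounds first, then biotinylated RON2 peptide at 25 nM; detection used donor plus acceptor beads, 10 µg/mL apiece, read by AlphaScreen after 30 min at room temperature.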
Sm TGR inh – blocks Schistosoma mansoni thioredoxin glutathione reductase | Q962Y6 | Potency, µM (top dose mostly 114 µM), without a hit: at the highest dose activity change, negative = inhibition, most hits filed as inhibitors | purified TGR, DTNB reduction, TNB absorbance 405 nm | actives 3% (n = 360,000); note: nearly all actives have a fitted effect of over 60% in size
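First, TGR (20 nM dispensed) and NADPH were mixed with compound. Second, a 15 min room-temperature incubation followed. Third, further NADPH and then DTNB were added to start the reaction. Finally, TNB absorbance was monitored kinetically.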
AmpC inh detg – inhibitors of E. coli AmpC beta-lactamase with detergent. AmpC hydrolysis of nitrocefin, absorbance 480 nm, 0.01% Triton. Potency, µM (top dose mostly 114 µM), without a hit: at the top dose activity change, negative = inhibition, actives largely listed as inhibitors. actives 0.041% (n = 370,000);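 note: 0% = no-compound wells and -100% = no-enzyme wells; nearly all actives have a fitted effect of over 25% in size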
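20 mM phosphate pH 7.0 + 0.01% (detergent screen) or 0.0001% Triton X-100; 5.3 nM AmpC reagent; cpd preinc 15 min RT; nitrocefin (800 uM stock) to start; A480 q20 s × 4 min; Activity was normalised to no-enzyme and no-compound control wells.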
FMDV inh – antivirals against foot and mouth disease virus. FMDV antiviral cell-based qHTS. actives 1.2% (n = 410,000). Potency, µM (titrated, usually from 57.9 µM), inactives show top-dose activity change, negative = inhibition, actives largely listed as inhibitors; calls by dose curve; tested in HEK293T cells; note: read-out not given here; nearly all actives have a fitted effect of over 45% in size
Numbers without * were called inactive; ? = inconclusive; · = not tested or not shown; [ ] = dose if it differs, or a comment. Shown are actives, neighbours in structure and some others; about 4.1% of the full set was active somewhere. Unless noted, calls come from the whole dose curve; as a rule, active = well fitted curve in the direction sought with a large enough effect; inconclusive = small, poorly fitted or top-dose-only effect, or another doubt; inactive = no such curve, though single readings can be large; an effect the other way counts as inactive or inconclusive. Unless noted, % is set by controls: 0 for no effect and ±100 for the full control effect; potency is the fitted concentration of half-maximal effect.

SMILES | AmpC no deterg | AMA1-RON2 inh | Sm TGR inh | AmpC inh detg | FMDV inh
COc1ccc(CCN(C)Cc2c(O)ccc3cc(Br)ccc23)cc1OC | 40% | 2% | 4µM* | -2% | ?
N#Cc1c(N)nc(SCc2ccccc2)c(C#N)c1-c1ccco1 | -13% | 17% | 50µM* | ? | ·
O=C(COc1ccc(Cl)cc1Cl)Nc1ccccn1 | -2% | 9% | 3% | 8% | 1.6µM*
COc1cc(C(c2c(O)nc(SC)[nH]c2=O)c2c(O)nc(SC)[nH]c2=O)cc(OC)c1OC | -13% | -2% | 1.8µM* | ? | -6%
CC(C)(C)C1c2[nH]c3ccccc3c2CCN1CCCn1cccn1 (stereo not given) | -2% | 13% | 40µM* | 4% | -12%
O=S1(=O)c2ccccc2N=NN1Cc1ccc(Cl)c(Cl)c1 | · | · | 4µM* | 0% | ·
CCN(CC)Cc1oc(-c2ccccc2)cc1C(=O)O | -18% | 8% | 50µM* | -6% | -9%
Cc1ccc(CSC(Nc2ccc(F)cc2)=C(C#N)C#N)cc1 | -43% | -7% | -3% | 1% | 0%
CC1(C)CC(=O)C(N=Nc2cc(S(=O)(=O)N3CCOCC3)ccc2Cl)=C(O)C1 | 53% | -1% | 10µM* | -2% | 1%
Cc1cc(C(=O)O/N=C(\N)c2ccc(C(C)(C)C)cc2)no1 | -18% | -4% | 8% | -3% | 27%
Oc1c(C(Nc2ccccn2)c2cccnc2)cc(Cl)c2cccnc12 (stereo not given) | -25% | ? | 4.5µM* | -4% | -25%
CC(C)(C)c1ccc(C(=O)Nc2cccnc2)cc1 | -11% | 7% | -2% | -6% | 7%
CCOc1ccc(Cn2nnc3c(=O)[nH]c(C4CCN(C(=O)c5ccccc5)CC4)nc32)cc1 | · | · | 0% | -2% | -17%
Clc1ccc(-c2nnnn2-c2ccc(Cl)cc2)cc1 | -22% | 2% | 7% | -1% | -12%
O=C(O)c1ccc(Nc2nc3c(s2)CCCC3)cc1 | -14% | -8% | · | -2% | 10µM*
Cc1cc(C(=O)CSc2nnnn2C)c(C)n1-c1ccc2c(c1)OCCO2 | -10% | -22% | 35µM* | 3% | 14%
CC1CCCN(S(=O)(=O)c2cc(C(=O)NCCc3ccc(S(N)(=O)=O)cc3)ccc2Cl)C1 (stereo not given) | · | -2% | · | · | 18µM*
Cc1ccc(C(=O)COC(=O)C(Cc2c[nH]c3ccccc23)NC(=O)c2ccc(C(C)(C)C)cc2)cc1 (stereo not given) | · | · | 11µM* | -9% | 20%
Cc1cccc(N2CCN(C(=O)C3CCCN(S(=O)(=O)c4ccc5c(c4)oc(=O)n5C)C3)CC2)c1C (stereo not given) | · | · | -7% | -3% | 11µM*
Cn1c(=O)c2c(nc(NCCCCO)n2Cc2ccccc2Cl)n(C)c1=O | · | · | 0% | 25% | -12%
CC(=O)NCCNC(=O)CCCc1nnc2n(CCC(C)C)c(=O)c3sccc3n12 | · | · | 9% | 20% | -5%
CCS(=O)(=O)c1cc([N+](=O)[O-])c(Sc2ccccc2NC(C)=O)s1 | -18% | 11% | 2.8µM* | 0% | 16µM*
CCn1c2ccccc2c2cc(NC(=O)COC(=O)c3ccccc3F)ccc21 | -28% | 20% | ? | -7% | 0%
CCc1ccc(N2CC(C(=O)OC)CC2=O)cc1 (stereo not given) | -4% | ? | · | 1% | 7%
O=C(Nc1nc2ccc(F)cc2s1)c1ccccn1 | -13% | 6% | -7% | 3% | 11µM*
SMILES | AmpC no deterg | AMA1-RON2 inh | Sm TGR inh | AmpC inh detg | FMDV inh
O=C(Cn1cc(C(=O)c2ccco2)c2ccccc21)Nc1ccccc1C(F)(F)F | · | · | 0% | 8% | -6%
CSCCC1NC2(C(=O)Nc3c2ccc(Cl)c3C)[C@@H]2C(=O)N(C3CCCC3)C(=O)[C@H]12 (stereo not given in full) | 1% | -5% | -5% | -1% | -23%
CC(=O)c1ccccc1C(=O)NCC1Cc2cccc(-c3cccnc3)c2O1 (stereo not given) | · | · | · | · | 0%
Cc1c(S(=O)(=O)c2ccccn2)c(N)n(Cc2ccccc2)c1C | 6% | -18% | 2µM* | 10% | 12%
CC1(C)SC2C(NC(=O)Cc3ccccc3)C(=O)N2C1C(=O)O (stereo not given) | · | · | · | · | -2%
C=C(CN(C)C)C(=O)c1ccc(OC2OC(COC(C)=O)C(OC(C)=O)C(OC(C)=O)C2OC(C)=O)cc1 (stereo not given) | · | -3% | · | · | 10µM*
CCOC(=O)c1c(C)[nH]c(C(=O)OCC(=O)Nc2sccc2C(N)=O)c1C | -29% | 18% | -5% | -7% | 16µM*
C1CCC2(CC1)C1=C(CCCC1)Nc1nnnn12 | -19% | 5% | 45µM* | ? | -21%
CC(C)c1cc(=O)oc2c3c4c(cc12)CCCN4CCC3 | 26% | 17% | 45µM* | -4% | ·
O=c1[nH]c(=O)n(Cc2ccccc2)c(O)c1C=NCCN1CCNCC1 | 21% | 8% | 35µM* | -3% | ·
COc1ccc(CN2C(=O)[C@@H]3Cc4c([nH]c5ccccc45)C(C)(C)N3C2=O)cc1 | · | · | · | · | 0%
Cc1ccc(-n2c(O)c(/C=C3/C(c4ccccc4)=Nc4ccccc43)c(=O)[nH]c2=O)cc1 | -45% | -7% | ? | -3% | ?
Cc1ccc(S(=O)(=O)CC(CN2CCOCC2)N2CCOCC2)cc1 (stereo not given) | -7% | 10% | · | 6% | -1%
Cn1c(NCC(O)c2ccccc2)nc2c1c(=O)n(Cc1ccc(Cl)c(Cl)c1)c(=O)n2C (stereo not given) | · | -7% | · | · | 14µM*
CC1(OC(=O)CCc2ccccc2)C(=O)C=C2C=C(c3ccc(C#N)cc3)N(Cc3ccccc3)C=C2C1=O (stereo not given) | 40% | 32% | ? | 2% | -14%
COCCNC(=S)Nc1ccc([N+](=O)[O-])cc1C | -9% | -12% | ? | -8% | 30%
CC(=O)Nc1nn(C)c2nc3cc(C)ccc3cc12 | -4% | -2% | 4% | ? | -3%
CCOC(=O)C1CCCN(C(=O)CCc2nnc(-c3ccc(C(C)=O)s3)o2)C1 (stereo not given) | 31% | 15% | 16µM* | 1% | 18%
O=C(NC1(C(F)(F)F)NC(=O)N(Cc2ccccc2)C1=O)c1cccnc1 (stereo not given) | 0% | 10% | 2% | ? | -23%
CCc1nnc(NC(=O)C(CC)c2ccccc2)s1 (stereo not given) | -2% | 4% | 2% | ? | -3%
CC(NC(=O)c1cc(F)ccc1F)c1nnc2n1CCN(Cc1ccccc1O)CC2 (stereo not given) | · | · | · | · | 1%
C=C1C(=O)[C@]23C[C@H]1CCC2[C@]1(C)CCC[C@@](C)(C(=O)O)C1C[C@@H]3O (stereo not given in full) | · | 6% | · | · | 25µM*
Cc1noc(C)c1S(=O)(=O)N1CCN(Cc2ccc3c(c2)OCO3)CC1 | 7.1µM* | -6% | 4% | -16% | -16%
CCc1[nH]nc2c1C(C(C)C)C(C#N)=C(N)O2 (stereo not given) | -5% | -8% | -4% | -10% | 32µM*
Cc1sc2ncnc(N3CCC(C(=O)N(C)CC(=O)Nc4cccc(F)c4)CC3)c2c1C | · | -3% | · | · | 18µM*
CCN1CCN(C(=O)C(C)Nc2cc(Cl)c(OC)cc2OC)CC1 (stereo not given) | -19% | 9% | 20µM* | -12% | 4%

Compound activity from PubChem.
